Reference: publication PMC5700166

Key:
Experiment in all cases: protein-binding microarray (PBM); PBM: ~300 nM protein, 6 mM HEPES pH 7.8, 80 mM KCl, 0.5 mM EDTA, 0.5 mM EGTA, 6% glycerol, 35 ng/ul poly-dIdC, 1% milk, 1 h, room temperature; Ap Aiptasia and Nv Nematostella (sea anemones) / Co Capsaspora / Aq Amphimedon (sponge) / Dm Drosophila / Hu human; RHD is the Rel homology domain; high values mean tight binding
Conditions in all cases: dsDNA, one strand shown
GST-Ap-NF-kB RHD = biological target: T1, GST-Ap-NF-kB RHD (Exaiptasia pallida (Aiptasia), UniProt A0A913YAJ5 2-422)
T1 sequence: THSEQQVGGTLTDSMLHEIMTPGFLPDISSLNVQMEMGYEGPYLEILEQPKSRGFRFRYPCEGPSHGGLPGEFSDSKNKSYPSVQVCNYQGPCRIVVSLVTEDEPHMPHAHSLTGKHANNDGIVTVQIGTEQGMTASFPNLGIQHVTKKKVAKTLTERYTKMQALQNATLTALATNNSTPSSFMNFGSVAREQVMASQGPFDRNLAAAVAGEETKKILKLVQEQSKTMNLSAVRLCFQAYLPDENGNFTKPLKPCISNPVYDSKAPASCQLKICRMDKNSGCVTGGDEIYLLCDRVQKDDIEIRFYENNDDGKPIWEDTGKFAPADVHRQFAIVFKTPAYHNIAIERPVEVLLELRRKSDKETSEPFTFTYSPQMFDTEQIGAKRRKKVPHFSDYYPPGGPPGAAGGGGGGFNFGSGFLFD

[1] = biological target: T2, GST-Nv-NF-kB (Cys allele) (Nematostella vectensis, UniProt E5G601 2-411)
T2 sequence: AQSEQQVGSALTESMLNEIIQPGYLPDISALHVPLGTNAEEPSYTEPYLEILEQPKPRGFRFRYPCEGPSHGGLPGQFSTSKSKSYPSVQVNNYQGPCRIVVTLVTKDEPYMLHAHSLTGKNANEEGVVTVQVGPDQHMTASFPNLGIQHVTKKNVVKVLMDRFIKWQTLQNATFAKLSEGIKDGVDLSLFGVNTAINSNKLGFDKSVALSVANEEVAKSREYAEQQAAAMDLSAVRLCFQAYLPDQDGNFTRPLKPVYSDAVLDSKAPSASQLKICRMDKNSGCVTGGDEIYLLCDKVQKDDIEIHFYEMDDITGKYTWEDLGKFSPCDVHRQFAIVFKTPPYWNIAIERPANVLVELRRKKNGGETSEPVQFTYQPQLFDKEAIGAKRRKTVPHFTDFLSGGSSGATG

GST-Dm-Relish = biological target: T3, GST-Dm-Relish (Drosophila melanogaster, UniProt Q94527 99-473)
T3 sequence: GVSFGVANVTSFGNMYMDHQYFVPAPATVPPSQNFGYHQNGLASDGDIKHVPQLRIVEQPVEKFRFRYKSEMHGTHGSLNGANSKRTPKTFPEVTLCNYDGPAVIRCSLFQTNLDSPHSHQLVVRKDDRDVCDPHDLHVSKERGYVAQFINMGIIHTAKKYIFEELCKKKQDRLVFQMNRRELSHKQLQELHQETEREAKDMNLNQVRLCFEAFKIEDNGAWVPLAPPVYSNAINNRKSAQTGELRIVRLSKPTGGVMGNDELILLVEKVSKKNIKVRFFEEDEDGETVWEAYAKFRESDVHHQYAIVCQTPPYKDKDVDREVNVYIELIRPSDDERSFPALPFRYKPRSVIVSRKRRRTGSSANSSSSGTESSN

GST-Aq-NF-kB = biological target: T4, GST-Aq-NF-kB (Amphimedon queenslandica, UniProt A9Y5G7 2-389)
T4 sequence: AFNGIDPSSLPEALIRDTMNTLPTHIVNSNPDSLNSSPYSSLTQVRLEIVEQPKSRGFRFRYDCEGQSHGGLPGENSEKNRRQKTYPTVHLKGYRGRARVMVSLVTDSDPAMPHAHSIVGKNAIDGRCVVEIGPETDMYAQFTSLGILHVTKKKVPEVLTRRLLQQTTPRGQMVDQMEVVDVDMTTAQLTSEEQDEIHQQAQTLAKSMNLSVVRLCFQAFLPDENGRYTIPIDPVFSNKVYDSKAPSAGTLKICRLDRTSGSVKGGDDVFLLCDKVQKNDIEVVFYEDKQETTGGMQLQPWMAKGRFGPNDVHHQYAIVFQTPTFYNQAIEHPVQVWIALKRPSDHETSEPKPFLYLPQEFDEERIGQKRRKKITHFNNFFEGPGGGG

Sequence	binding signal (GST-Ap-NF-kB RHD) [z-score]	binding signal [1] [z-score]	binding signal (GST-Dm-Relish) [z-score]	binding signal (GST-Aq-NF-kB) [z-score]
CCGATTAACATCAGGGATCTACCTGATGTTAATCGGGTCTTGATTCGCTTGACGCTGCTG	3.06	2.58	7.65	4.74
CCGATTAACATCAGGGGTTCCACTGATGTTAATCGGGTCTTGATTCGCTTGACGCTGCTG	2.77	2.46	5.79	3.97
CCGATTAACATCAATGGGTTTTCTGATGTTAATCGGGTCTTGATTCGCTTGACGCTGCTG	1.73	1.21	2.88	1.85
CCGATTAACATCAGGAAGTCCCATGATGTTAATCGGGTCTTGATTCGCTTGACGCTGCTG	4.82	5.32	6.71	4.99
CCGATTAACATCAGGGATTTACCTGATGTTAATCGGGTCTTGATTCGCTTGACGCTGCTG	4.76	5.65	9.23	6.8
CCGATTAACATCAAAATTCCACCTGATGTTAATCGGGTCTTGATTCGCTTGACGCTGCTG	1.5	2.45	1.96	2.25
CCGATTAACATCAGGAGATACCCTGATGTTAATCGGGTCTTGATTCGCTTGACGCTGCTG	3.04	3.44	3.18	6.4
CCGATTAACATCACGGAAGTCCCTGATGTTAATCGGGTCTTGATTCGCTTGACGCTGCTG	5.31	5.39	6.53	5.41
CCGATTAACATCAGGAAAAGCCCTGATGTTAATCGGGTCTTGATTCGCTTGACGCTGCTG	2.12	1.89	4.12	4.95
CCGATTAACATCAGGGATTCCACTGATGTTAATCGGGTCTTGATTCGCTTGACGCTGCTG	2.72	1.75	6.88	4.11
CCGATTAACATCAGGAATCCCTATGATGTTAATCGGGTCTTGATTCGCTTGACGCTGCTG	2.79	2.15	6.17	2.57
CCGATTAACATCAGGCAAATCCCTGATGTTAATCGGGTCTTGATTCGCTTGACGCTGCTG	1.95	2.27	1.36	4.16
CCGATTAACATCATTAGGGTATTTGATGTTAATCGGGTCTTGATTCGCTTGACGCTGCTG	2.55	3.98	1.47	3.54
CCGATTAACATCAAAAAAATACCTGATGTTAATCGGGTCTTGATTCGCTTGACGCTGCTG	1.95	2.83	5.83	3.53
CCGATTAACATCAGGTATTTTTATGATGTTAATCGGGTCTTGATTCGCTTGACGCTGCTG	1.27	2.01	3.8	2.77
CCGATTAACATCACGGGACTTCCTGATGTTAATCGGGTCTTGATTCGCTTGACGCTGCTG	5.89	6.03	7.87	6.21
CCGATTAACATCAGGGCATACCCTGATGTTAATCGGGTCTTGATTCGCTTGACGCTGCTG	2.36	3.25	3.77	5.87
CCGATTAACATCATGAAGACCCCTGATGTTAATCGGGTCTTGATTCGCTTGACGCTGCTG	2.6	1.18	1.35	2.25
CCGATTAACATCACGGACTTCCCTGATGTTAATCGGGTCTTGATTCGCTTGACGCTGCTG	2.56	2.62	7.44	5.45
CCGATTAACATCAAGGACTTCCCTGATGTTAATCGGGTCTTGATTCGCTTGACGCTGCTG	2.9	3.39	6.91	5
CCGATTAACATCAGGGAGTTCCATGATGTTAATCGGGTCTTGATTCGCTTGACGCTGCTG	2.73	3.31	4.43	4.38
CCGATTAACATCAGGGACCTCCCTGATGTTAATCGGGTCTTGATTCGCTTGACGCTGCTG	5.47	4.78	6.16	7.04
CCGATTAACATCAAGGGCATTCCTGATGTTAATCGGGTCTTGATTCGCTTGACGCTGCTG	1.84	1	2.4	3.02
CCGATTAACATCAGGGAAGCACCTGATGTTAATCGGGTCTTGATTCGCTTGACGCTGCTG	4.67	5.46	9.38	6.3
CCGATTAACATCACGGAAAGCCCTGATGTTAATCGGGTCTTGATTCGCTTGACGCTGCTG	1.02	1	2.9	4.35
CCGATTAACATCAGGACAGTCCCTGATGTTAATCGGGTCTTGATTCGCTTGACGCTGCTG	4.92	5.23	3.04	7.13
CCGATTAACATCAGGGGCTGTACTGATGTTAATCGGGTCTTGATTCGCTTGACGCTGCTG	2.83	3.09	3.56	4.35
CCGATTAACATCACGGTATTTCCTGATGTTAATCGGGTCTTGATTCGCTTGACGCTGCTG	1.56	1.37	3.77	4.59
